TDP1 cell CPT: DT40-hTDP1 cell growth loss with CPT; Potency, µM (series often up to 46.2 µM), for the others: at the highest dose activity change, negative = growth inhibition, actives largely listed as inhibitors; chicken DT40 Tdp1-/-;hTDP1 cells + 20 nM CPT, ATP luminescence, 48 h; 12% of 420,000 active; also: potency is read from the fitted curve at half-maximal effect; nearly all actives have a fitted effect of over 55% in size
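Cell growth measured by CellTiter-Glo luminescence after a minimum 48 h, 37 C compound exposure with 20 nM CPT in Tdp1-knockout DT40 cells stably expressing hTDP1, seeded 400/well; qHTS titration format.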
TDP1 inh: blocks human tyrosyl-DNA phosphodiesterase 1. Q9NUW8. recombinant TDP1, AlphaScreen DNA substrate cleavage. Potency, µM (doses to about 130 µM), without a hit: at the top dose activity change, negative = inhibition, most hits filed as inhibitors. 0.28% of 350,000 active. AID 485290; also: potency is read from the fitted curve at half-maximal effect; nearly all actives have a fitted effect of over 40% in size
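Enzyme-compound mixtures sat 15 min at room temperature, followed by a 5 min reaction with 15 nM final substrate and 10 min with AlphaScreen beads. Recombinant human Tdp1 was used at 1 nM final.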
DT40 TDP1 no CPT: qHTS for Inhibitors of human tyrosyl-DNA phosphodiesterase 1 (TDP1): qHTS in cells in absence of CPT; DT40 Tdp1-/- hTDP1 cells, no CPT, ATP luminescence, 48 h; Potency, µM (doses to about 46.2 µM), for inactives: at the top dose activity change, negative = growth inhibition, actives largely listed as inhibitors; 15% of 420,000 active; also: potency is read from the fitted curve at half-maximal effect; nearly all actives have a fitted effect of over 55% in size
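Compound effects on proliferation are scored in DT40 Tdp1-/-;hTDP1 cells in the absence of CPT. ATP levels (CellTiter-Glo luminescence) are recorded after a ≥48 hr, 37 °C incubation.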
Six1-Eya2 inh: inhibitors of human Six1/Eya2 interaction; Q15475+O00167; AlphaScreen GST-Six1/His-Eya2 binding, biochemical; stronger effect = lower value; activity change, % (test concentration not listed); 0.56% of 360,000 active; AID 651725; in the data active = activity change below about -65%; inconclusive = mostly about -30% to -63%
Target sequence (O00167 whole entry, looked up): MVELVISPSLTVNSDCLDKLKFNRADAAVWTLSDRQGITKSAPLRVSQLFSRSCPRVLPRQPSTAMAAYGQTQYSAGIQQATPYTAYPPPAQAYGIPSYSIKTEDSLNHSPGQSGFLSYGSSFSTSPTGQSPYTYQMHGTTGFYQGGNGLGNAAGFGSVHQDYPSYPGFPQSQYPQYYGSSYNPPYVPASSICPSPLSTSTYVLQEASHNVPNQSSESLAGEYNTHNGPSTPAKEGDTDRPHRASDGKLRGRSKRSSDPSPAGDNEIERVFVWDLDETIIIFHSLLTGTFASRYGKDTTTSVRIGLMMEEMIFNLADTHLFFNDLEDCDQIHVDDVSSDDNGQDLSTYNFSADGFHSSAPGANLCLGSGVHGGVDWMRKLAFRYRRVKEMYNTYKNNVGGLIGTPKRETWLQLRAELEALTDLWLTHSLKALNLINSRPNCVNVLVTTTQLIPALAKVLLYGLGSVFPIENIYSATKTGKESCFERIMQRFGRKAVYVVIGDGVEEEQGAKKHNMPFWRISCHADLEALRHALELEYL
Target sequence (Q15475 whole entry, looked up): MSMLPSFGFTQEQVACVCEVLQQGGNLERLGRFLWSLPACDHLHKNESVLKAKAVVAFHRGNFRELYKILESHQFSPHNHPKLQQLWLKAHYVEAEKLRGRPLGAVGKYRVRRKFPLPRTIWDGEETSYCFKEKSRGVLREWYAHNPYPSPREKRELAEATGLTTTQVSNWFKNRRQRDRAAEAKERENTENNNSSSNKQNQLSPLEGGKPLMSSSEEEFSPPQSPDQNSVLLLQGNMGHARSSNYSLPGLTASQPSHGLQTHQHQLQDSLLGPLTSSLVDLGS
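Six1/Eya2 binding was read as AlphaScreen signal after compounds were pinned into GST-Six1 plus His-tagged Eya2 (5X stock 250/500 nM) in pH 8.0 Tris/NaCl/TCEP buffer, beads added, then incubated 1 h, 37 C, dark.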
CtBP-E1A blk: CtBP/E1A binding inhibition | AlphaScreen GST-E1A/His-CtBP binding, 1536-well; stronger effect = lower value | activity change, % (concentration not given with the values) | 0.49% of 340,000 active | AID 651724; in the data active = activity change below about -65%; inconclusive = mostly about -30% to -63%
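AlphaScreen with 125 nM GST-E1A and 125 nM His-CtBP (5X stocks) in Tris pH 8.0, 300 mM NaCl, BSA, Tween 20, TCEP. Compounds preincubated 2 h at 37 deg C, then glutathione donor/nickel acceptor beads added for 1 h at 37 deg C in dark.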
IL-1B inflam inh: inhibitors of inflammasome signaling (IL-1 beta secretion) | THP-1 LPS/ATP IL-1B secretion, AlphaLISA, 16 h; stronger effect = lower value | activity change, % at 57.5 µM | 4.7% of 360,000 active; in the data active = activity change below about -50%; inconclusive = mostly about -30% to -49%
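Secreted IL-1B measured by AlphaLISA bead assay after 16 h compound exposure of THP-1 cells; compounds (final up to 57.5 uM) added 1 h before LPS (250 ng/mL) and ATP (1.25 mM) stimulation; lower signal means less secretion.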
The depositor's hits bear a star; ? = inconclusive; . = no result shown; [ ] = another dose, or the depositor's remark. Only some compounds are listed: those with a hit (about 18% of all), similar ones and a draw of the others. Unless noted, calls follow the shape of the dose curve; as a rule, active = well fitted curve in the direction sought with a large enough effect; inconclusive = small, poorly fitted or top-dose-only effect, or another doubt; inactive = no such curve, though single readings can be large; an effect the other way counts as inactive or inconclusive. % is scaled to controls: 0 for no effect and ±100 for the full control effect.

SMILES	TDP1 cell CPT	TDP1 inh	DT40 TDP1 no CPT	Six1-Eya2 inh	CtBP-E1A blk	IL-1B inflam inh
O=C(CSc1nnc(-c2cccnc2)n1Cc1ccccc1)NCc1ccccc1	11%	1%	-17%	0	2	-20
COc1cc(NC(=O)c2ccc(OCc3c(C)noc3C)c(OC)c2)cc(OC)c1	?	2%	13µM*	-17	-23	-23
O=C(Cn1cc(SCc2c(F)cccc2Cl)c2ccccc21)N1CCCC1	?	-5%	7.3µM*	.	.	.
COc1ccc(NC(=O)c2nc[nH]c2C(=O)N(C)CCO)cc1	-14%	.	3%	2	-11	-5
CC(/C=C/c1ccccc1)=N/NC(=O)c1cc([N+](=O)[O-])cc([N+](=O)[O-])c1	5.2µM*	0%	5.2µM*	13	8	0
O=C(NCc1ccncc1)C(=O)N/N=C/c1ccccc1OCc1ccccc1	0%	5%	-10%	-4	-6	-8
CC1Sc2ccc(S(=O)(=O)CCC(=O)N3CCN(c4cccc(Cl)c4)CC3)cc2NC1=O (stereo not drawn)	13µM*	-3%	7.3µM*	-5	-20	0
NS(=O)(=O)c1ccc(NC(=O)CSc2nnc(NC3CC3)s2)cc1	11%	14µM*	-28%	-5	5	8
Cc1ccc2c(c1)[C@H]1[C@H](CO2)[C@H](c2ccccc2)[C@]2(C)C(=O)Nc3cc(Cl)ccc3C(=O)N12	?	1%	21µM*	0	-2	-21
Cc1nc(N2CCN(C(=O)c3ccco3)CC2)c(C#N)c2c1CCCC2	0%	0%	?	-1	3	-84*
COc1ccc2oc(=O)c(C(C)=O)cc2c1	5%	-2%	-2%	3	8	8
Cc1ccc(C(=O)Nc2c3c(nn2-c2ccccc2)CS(=O)(=O)C3)cc1C	-11%	3%	-12%	1	15	?
CCc1cc2c(=O)n(Cc3ccco3)c(SCC(=O)N3CCCc4ccccc43)nc2s1	26µM*	4%	?	-4	-9	-27
CCSc1ccccc1C(=O)N1CCC2(CC1)CC(=O)c1ccccc1O2	-46%	-11%[0.505 µM]	16µM*	6	0	-1
O=C(NCc1ccccc1)c1sc(=S)n2c1[nH]c(=O)c1ccccc12	-24%	4%	-20%	-8	-5	-4
CC(=O)/C(=N/Nc1ccccc1)N1CCOCC1	-17%	5%	-5%	-1	5	-12
CCn1c(SCC(=O)N2CCCC2=O)nnc1-c1cccs1	-15%	2%[56.1 µM]	0%	5	0	1
CCN1CCCc2cc(CN(CCN3CCOCC3)C(=S)Nc3ccc(OC)cc3)ccc21	-17%	3%	-15%	-8	.	-10
Cc1nc2c3cc(Cl)ccc3n(CCN3CCOCC3)c2s1	?	4%	15µM*	1	-1	-23
Cc1ccc(CC(=O)Nc2ccc([N+](=O)[O-])cc2C)cc1	-15%	5%	-4%	0	7	-57*
O=C1/C(=C/c2ccccc2)SC(=S)N1C1CCS(=O)(=O)C1 (stereo not drawn)	23µM*	.	?	7	3	18
CC1CCCCC12NC(=O)N(CC(=O)Nc1nccs1)C2=O (stereo not drawn)	18%	-1%	-11%	6	2	24
O=[N+]([O-])c1ccc2nc(-c3ccccc3)[nH]c2c1	?	3%	?	-10	-10	-69*
O=S(=O)(c1ccc(Cl)cc1)c1nc(-c2ccccc2Br)oc1NCc1ccccc1	?	-2%[12.3 µM]	13µM*	.	.	.
Cc1nn(C(=O)CCC(=O)NCc2ccc(OC(C)C)cc2)c2ccccc12	8%	1%	13%	-2	1	0
SMILES	TDP1 cell CPT	TDP1 inh	DT40 TDP1 no CPT	Six1-Eya2 inh	CtBP-E1A blk	IL-1B inflam inh
COc1ccc(CCNC(=O)Cn2c(=O)oc3cc(Cl)ccc32)cc1OC	-27%	.	8%	0	3	3
O=C(c1ccccc1)N1N=C(c2ccccc2)CC1c1ccccc1O (stereo not drawn)	23µM*	-2%	?	-18	4	-108*
N#Cc1c2c(c(Cl)n3c1nc1ccccc13)CCCC2	0.71µM*	.	0.89µM*	.	.	.
CC(=O)N(c1ccccc1)c1nc(/C=C/C(=O)O)cs1	-19%	5%	-13%	6	-1	1
CCCOc1cccc(OCC(=O)Nc2nc3ccccc3[nH]2)c1	?	0%	?	-4	-3	10
O=C(c1ccc([N+](=O)[O-])o1)N1CCN(c2nc3c(Cl)cccc3s2)CC1	21µM*	0%	13µM*	-6	-3	-79*
CCn1c2ccccc2c2cc(CN3CCOc4ccc(C(O)c5cccnc5)cc4C3)ccc21 (stereo not drawn)	?	.	26µM*	.	.	.
CSc1ncccc1C(=O)NCC1CCCCC1	2%	-3%	23%	4	2	-12
Cc1cc(-c2ccc(NS(=O)(=O)c3ccccc3)c(C)c2)ccc1NS(=O)(=O)c1ccccc1	13µM*	.	12µM*	-4	-14	15
CCOC(=O)c1cnc(-n2nc(C)cc2C)nc1NNc1cc(-c2ccccc2)nc(C)n1	.	0%	.	.	.	.
O=S1(=O)N=C(Nc2ccc(O)cc2)c2ccccc21	5%	3%	5%	3	.	-15
CCOc1ccc(-c2cc3nc(C4CCN(C(=O)OC(C)(C)C)CC4)c(C(=O)Nc4c(C)cccc4C)cn3n2)cc1	15µM*	-6%	13µM*	.	.	.
Cc1ccc(C(=O)Nc2ccc3nccnc3c2)cc1	?	2%	16µM*	-17	-5	-28
CN(Cc1ccccc1)c1cc2c(c3c1ccn3C)C1CCC2C1 (stereo not drawn)	?	.	?	?	?	-14
CCOC(=O)c1cnc2c(C)c(Cl)ccc2c1N1CCN(CC)CC1	?	7%	?	-11	-5	-82*
COc1cc(OC)c2cc(C(=O)N/N=C/c3ccccc3O)[nH]c2c1	4.6µM*	.	4.6µM*	-18	.	68
C=CCNC(=O)C(=O)NCCOc1ccccc1Cl	12µM*	-3%	?	-1	9	16
COCCNC(=O)/C(C#N)=C/c1cccc(NC(=O)c2ccccc2Cl)c1	?	5%	?	2	-11	-8
COc1ccccc1N1CCN(c2nc3c(S(=O)(=O)c4ccccc4)nnn3c3ccc(Cl)cc23)CC1	6%	-1%	-23%	.	.	.
Cc1ccc(-c2cc(C(F)F)n3ncc(C(=O)Nc4c(C)nn(Cc5c(Cl)cccc5Cl)c4C)c3n2)cc1	10µM*	3%	15µM*	0	3	-7
Cc1ccc(CC(=O)Nc2nc3ccccc3[nH]2)cc1C	3.5µM*	4%	1.8µM*	-1	5	7

High-throughput results deposited in PubChem by National Center for Advancing Translational Sciences (NCATS).
